The list is not random: actives were taken first. Their share in the collection is about 2%.
MCL1-BIM inh – inhibitors of human MCL1 binding to BIM-BH3 peptide. Q07820. GST-MCL1 / FITC-Bim-BH3 fluorescence polarization. inhibition, % at 10.9 µM. 320,000 tested, 0.68% active;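 active = inhibition above the mean inhibition of all tested compounds plus 3 SD, set per campaign, cut at about 40% in these data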;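 note: 0% = DMSO wells and 100% = unlabeled Bim-BH3 peptide control; higher means more loss of mP so more displacement of Bim peptide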
Target sequence (Q07820 whole entry, looked up): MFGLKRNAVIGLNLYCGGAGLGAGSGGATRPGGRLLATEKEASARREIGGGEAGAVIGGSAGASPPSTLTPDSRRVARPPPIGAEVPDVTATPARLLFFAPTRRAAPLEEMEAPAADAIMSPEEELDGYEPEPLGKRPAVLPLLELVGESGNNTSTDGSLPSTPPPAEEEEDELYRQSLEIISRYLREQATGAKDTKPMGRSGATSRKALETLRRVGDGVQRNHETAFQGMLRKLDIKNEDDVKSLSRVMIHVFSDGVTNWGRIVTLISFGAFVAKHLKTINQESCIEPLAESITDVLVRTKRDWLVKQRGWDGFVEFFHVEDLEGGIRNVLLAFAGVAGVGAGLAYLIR
Mcl1-Bid inh – Mcl-1/Bid interaction inhibition. AID 1021. 220,000 tested, 0.97% active. inhibition, % at 21.7 µM. Q07820. TR-FRET Mcl-1/Bid-Dy647 peptide binding, 1536-well;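 active = compounds that cut the binding signal by more than half at the single screening dose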;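 note: His-tagged Mcl-1 with europium anti-His antibody binding Bid BH3 peptide; 0% = Mcl-1 plus peptide wells and 100% = peptide-only wells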
Mcl1 Noxa PPI – Mcl-1/Noxa interaction inhibition; Q07820; TR-FRET Mcl-1/Noxa peptide binding, 2 h; inhibition, % at 21.7 µM; 220,000 tested, 1.5% active; AID 1022;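 active = compounds that cut the protein-peptide binding signal by more than 50% relative to plate controls in a single-dose test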;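 note: His-tagged Mcl-1 with rhodamine Noxa BH3 peptide and terbium anti-His antibody; 0% = Mcl-1 plus Noxa peptide wells and 100% = peptide-only wells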
Mcl-1 Bim block – disrupts Bim peptide binding to human Mcl-1; AID 1009; Bead-based flow cytometry, Bim peptide-Mcl-1 binding; inhibition, % at 10 µM; 190,000 tested, 0.1% active; Q07820; in the data active = inhibition above about 40%;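 note: 0% = no compound tracer wells and 100% = peptide blocker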
Bcl-xL conf – Bcl-xL (human) inhibition, MCL1 counter-screen confirmation. shares compounds with MCL1-BIM inh. GST-Bcl-xL / FITC-Bim BH3 peptide FP binding. inhibition, % at 10.9 µM. 1,700 tested, 54% active. AID 2166;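 active = inhibition above a cutoff equal to the mean inhibition of all tested compounds plus 3 SD, cut at about 30% in these data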;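 note: 0% = DMSO wells and 100% = unlabeled Bim BH3 control peptide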
Target sequence (Q07817 whole entry, looked up): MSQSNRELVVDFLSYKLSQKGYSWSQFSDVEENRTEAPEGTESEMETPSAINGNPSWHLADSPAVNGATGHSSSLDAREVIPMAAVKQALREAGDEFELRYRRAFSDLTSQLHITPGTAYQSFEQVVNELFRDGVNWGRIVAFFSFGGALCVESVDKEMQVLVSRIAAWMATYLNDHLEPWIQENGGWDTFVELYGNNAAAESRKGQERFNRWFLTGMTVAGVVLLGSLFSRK
MCL1 BIM confirm – confirmation of human MCL1 and BIM-BH3 interaction inhibitors | shares compounds with MCL1-BIM inh | GST-MCL1 / FITC-Bim-BH3 fluorescence polarization | inhibition, % at 10.9 µM | 1,700 tested, 61% active;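 active = inhibition above the average of all tested compounds plus 3 SD, cut at about 40% in these data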;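 note: 0% = DMSO wells and 100% = unlabeled Bim-BH3 control peptide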
Numbers without * were called inactive; / = no result given; + = active, no number.

SMILES	MCL1-BIM inh	Mcl1-Bid inh	Mcl1 Noxa PPI	Mcl-1 Bim block	Bcl-xL conf	MCL1 BIM confirm
COc1ccc(N2C3=C(CC4=C2CCCC4=O)C(=O)CCC3)cc1	77*	-24	26	2	32*	31
O=C(O)COc1ccccc1C(Nc1ccccn1)c1cc(Cl)c2cccnc2c1O (stereo unspecified)	79*	74*	91*	-5	27	89*
COc1ccc(/C=C2\SC(=S)N(CC(=O)NC3C=CS(=O)(=O)C3)C2=O)cc1 (stereo unspecified)	3	/	/	/	/	/
O=C(Nc1cccc(S(=O)(=O)NC2=NCCC2)c1)c1cc(-c2ccco2)nc2ccccc12	94*	49	99*	/	18	74*
Cc1ccc(C(=O)N2CCCN(c3nc4cc5c(cc4cc3C#N)OCO5)CC2)cc1	98*	/	/	/	-3	-5
CCC(C)Sc1ccc(-c2nc3ccc(C)cn3c2NC2CCCCC2)cc1 (stereo unspecified)	48*	/	/	/	18	16
Brc1ccc(Nc2nc3ccccc3n3nnnc23)cc1	17	-18	17	-6	/	/
CC(OC(=O)c1cc(=O)[nH]c2ccccc12)C(=O)N1C(C)CCCC1C (stereo unspecified)	3	/	/	/	/	/
CN1CCN(S(=O)(=O)c2ccc(NC(=S)NC(=O)c3ccccc3)cc2)CC1	-9	-28	13	-2	/	/
c1ccc(N2CCN(c3nc(-c4cccs4)nc4ccccc34)CC2)cc1	-4	-9	0	5	/	/
CCOC(=O)c1cc(C#N)c(SCC(=O)c2cc(C#N)c(SC)nc2C)[nH]c1=O	117*	-100	34	0	21	18
CCOc1cc(C(c2c(O)nc(SC)[nH]c2=O)c2c(O)nc(SC)[nH]c2=O)ccc1O	97*	/	/	/	65*	76*
C/C=C/C=C/[C@H]1Cc2cc(O)cc(O)c2O1	67*	-146	56*	/	57*	83*
CC(=O)Nc1ccc(N2C(=O)c3cccc4c(O)ccc(c34)C2=O)cc1	+	/	/	/	+	+
CCN(CC)S(=O)(=O)c1ccc(/C=C/C(=O)Nc2cccc(F)c2)cc1	-3	2	2	1	/	/
O=C(CC1Nc2ccccc2NC1=O)c1ccccc1 (stereo unspecified)	46*	-103	-3	-8	-11	-21
CCC(C)C(=O)Nc1nnc(SCC(=O)NC(C)(C)C)s1 (stereo unspecified)	-1	-8	-1	-25	/	/
CC(C)C(=O)Nc1cc2c3c(c1)CCN3C(=O)CC2	5	/	/	/	/	/
O=C(OCCN1C(=O)c2cccc3c(N4CCOCC4)ccc(c23)C1=O)c1cccc(Cl)c1	66*	-13	-161	0	3	-19
O=C1c2cccc3c(O)ccc(c23)C(=O)N1c1ccc(Cl)cc1	+	/	/	/	+	+
CCOC(=O)c1ccc(NC(=O)[C@@H](NC(N)=O)C(C)C)cc1	120*	-37	-4	/	0	-2
CCOc1ccc(CNC(=O)Cn2nc(C)c3c(C)n(-c4ccc(C)cc4)nc3c2=O)cc1	-5	/	/	/	/	/
COc1cc2c3nnc(-c4ccc(F)cc4)c-3cn(Cc3ccccc3)c2cc1OC	68*	-25	-12	1	64*	63*
Cc1cccc(NC(=O)C(Cc2ccccc2)c2nn[nH]n2)c1C (stereo unspecified)	-1	/	/	/	/	/
COc1ccc(N=Nc2nc3cc(Br)c(Br)cc3n2C)c(OC)c1	+	-26	-13	-9	176*	+
SMILES	MCL1-BIM inh	Mcl1-Bid inh	Mcl1 Noxa PPI	Mcl-1 Bim block	Bcl-xL conf	MCL1 BIM confirm
O=C(Nc1cccc(F)c1)c1cc(S(=O)(=O)NCCC2=CCCCC2)ccc1F	-3	-7	9	-2	/	/
Cc1ccc(NCc2ccccc2O)cc1C	1	-43	17	-1	/	/
O=C(CN1CCN(c2ncccn2)CC1)N1CCCC1	-11	-18	23	-3	/	/
COC(=O)c1ccc(COc2ccccc2/C=C/C(=O)c2ccc(OCC(=O)O)cc2)cc1	6	/	/	/	/	/
COc1ccc2nc(-n3c(O)c(C4=c5ccccc5=NC4=O)[nH]c3=S)sc2c1	68*	99*	92*	-9	33*	92*
Cc1ccccc1N=Cc1cccc(O)c1O	65*	-5	16	-1	37*	56*
CN1C(=O)c2cccc3c(N(C)C)ccc(c23)C1=O	89*	/	/	/	31*	33
COc1ccc(S(=O)(=O)N(C(=O)c2ccco2)c2cc3sc(=O)oc3c3ccccc23)cc1	45*	-30	19	-1	1	-4
O=C(Nc1cccc(C(F)(F)F)c1)c1cc2ncc(Br)cn2n1	1	-22	22	1	/	/
CCOc1ccc(C(C)NC(=O)c2ccc3c(c2)NC(=O)C(C)S3)cc1OCC (stereo unspecified)	-2	/	/	/	/	/
COC(=O)c1cc2sc(Cl)cc2n1CC(=O)Nc1ccc(OC)c(OC)c1OC	-3	1	5	2	/	/
Cc1nc2c(c(=O)n1CCC1=CCCCC1)c1nc3ccccc3nc1n2/N=C/c1ccco1	49*	74*	94*	6	32*	58*
Cc1cc(=O)[nH]c(-n2[nH]c3c(c2=O)CCCC3)n1	71*	-61	-23	-2	32*	40*
O=C(NCCc1ccc(Cl)cc1)C1CCN(C(=O)c2ccc(F)cc2)CC1	4	/	/	/	/	/
COc1cc(/C=C(\C#N)c2nc3ccccc3[nH]2)ccc1OC(=O)c1ccco1	-2	-29	18	-7	/	/
O=[N+]([O-])c1ccc(Cl)cc1N/N=C/c1ccncc1	6	/	/	/	/	/
Cc1cccc(-n2c3nc(=O)[nH]c(=O)c-3cc3cc([N+](=O)[O-])ccc32)c1	-1	-38	1	0	/	/
Cc1cccc(-n2c(O)c(C=Nc3ccccc3-c3n[nH]c(=S)[nH]c3=O)c3ccccc3c2=O)n1	9	-20	45	/	/	/
O=C(O)c1cccc(S(=O)(=O)N2CCN(C(c3ccccc3)c3ccccc3)CC2)c1	3	-3	3	-2	/	/
CCOC(=O)C(C)N1C(=O)S/C(=C\c2ccc(-c3ccccc3C(=O)O)o2)C1=O (stereo unspecified)	58*	/	/	/	42*	62*
CN1CCc2c(sc(NC(=O)c3cc(Cl)sc3Cl)c2C(N)=O)C1	48*	/	/	/	7	13
CN1/C(=C\C=N\NC(=O)c2ccc(O)cc2)C(C)(C)c2ccccc21	47*	-98	-3	-4	-15	-28
COc1ccc(C(=O)NC(=S)Nc2ccc(N3CCCC3)cc2)cc1	12	-31	17	0	/	/
O=S(=O)(O)c1cc(O)c2c(O)c(N=Nc3cc(Cl)ccc3O)c(S(=O)(=O)O)cc2c1	56*	/	/	/	36*	57*
O=c1oc2ccccc2nc1/C=C(O)/C=C\c1ccccc1	69*	-6	2	-3	-40	-94
CN1CCN(C2=C(Cl)C(=O)N(CCc3ccccc3)C2=O)CC1	54*	-20	2	0	20	30
CCCCn1c(SCC(=O)NCc2ccco2)nc2cc(S(N)(=O)=O)ccc21	41*	-28	-8	2	4	12
Cc1ccc(N(CC(=O)NC(C)C)C(=O)CCC(=O)Nc2nccs2)c(C)c1	0	/	/	/	/	/
COc1ccc(-c2onc3ccc(Br)cc23)cc1	132*	-20	10	-1	111*	134*
O=C1C=C(O)c2c(O)cc(O)c(O)c2C1=O	95*	/	/	/	27	97*
